In PubChem BioAssay (NCATS):
Records with an inconclusive call do not appear. Activity calls are given as the source filed them. Calls come from the whole dose curve; as a rule, active = well fitted curve in the direction sought with a large enough effect; inconclusive = small, poorly fitted or top-dose-only effect, or another doubt; inactive = no such curve, though single readings can be large; an effect the other way counts as inactive or inconclusive.

Assays:
[1] = biological target: DNA repair nuclease/redox regulator APEX1 (Homo sapiens) (UniProt P27695); assay: qHTS Validation Assay for Inhibitors of the Human Apurinic/apyrimidinic Endonuclease 1 (APE1) (AID 1705;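 note: TAMRA fluorescence gain over two minutes as APE1 cuts a quenched THF abasic duplex; series mostly up to about 57 µM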)
DNA repair nuclease/redox regulator APEX1 (Homo sapiens), sequence (P27695 whole entry, looked up): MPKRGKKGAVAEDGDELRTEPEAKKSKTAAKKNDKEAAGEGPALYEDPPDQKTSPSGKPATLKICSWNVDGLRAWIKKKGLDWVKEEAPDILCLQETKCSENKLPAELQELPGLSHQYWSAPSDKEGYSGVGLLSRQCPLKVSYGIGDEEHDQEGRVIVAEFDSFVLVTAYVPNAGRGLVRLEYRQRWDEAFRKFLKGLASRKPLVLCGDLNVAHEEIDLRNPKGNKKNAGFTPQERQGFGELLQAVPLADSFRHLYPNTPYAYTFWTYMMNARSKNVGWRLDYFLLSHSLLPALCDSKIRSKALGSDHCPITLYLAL
Method in brief: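 Substrate: 50 nM final fluorophore/quencher THF-abasic duplex. Enzyme preincubated with compounds 15 min, RT. Progress derived from fluorescence difference, third minus first kinetic read.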

[2] = Counterscreen for APE1 Inhibitors: Fluorescent Dye Displacement Validation Assay (AID 1707)
Method in brief: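 Reaction mixture of 250 nM Thiazole Orange and 50 nM double-stranded abasic-site DNA was dispensed, compounds were pin-transferred, and fluorescence was read at endpoint (480 nm ex, 540 nm em). Reduced fluorescence indicated dye displacement by DNA binding.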

[3] = biological target: Endonuclease 4 (Escherichia coli (strain K12)) (UniProt P0A6C1); assay: Counterscreen for APE1 Inhibitors: qHTS Validation Assay for Inhibitors of Endonuclease IV (AID 1708)
Method in brief: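 Enzyme (2 nM) + compound, 15 min RT; add 50 nM TAMRA/BHQ-2 THF-site dsDNA; kinetic read ex525/em598, 3 reads/60 s; activity = read 3 − read 1. Buffer Tris pH 7.5, 50 mM NaCl, 2 mM MgCl2, DTT, Tween-20.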

[4] = qHTS for differential inhibitors of proliferation of Plasmodium falciparum line 7G8 (AID 1815);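 note: parasite growth measured after three days of incubation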; note: potency is the fitted concentration of half-maximal effect
[5] = qHTS for differential inhibitors of proliferation of Plasmodium falciparum line 3D7 (AID 1876); note: potency is the fitted concentration of half-maximal effect
[6] = biological target: alpha-glucosidase (Oryza sativa, rice) (UniProt Q653V4); assay: Counterscreen for Glucocerebrosidase Inhibitors: qHTS Assay for Rice alpha-Glucosidase at pH 5.0 (AID 997)
Method in brief: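 Endpoint fluorogenic assay at pH 5.0: compounds (0.7 nM to 77 uM) titrated against 4 nM rice enzyme and 400 uM 4-MU-alpha-glucoside for 20 min at room temperature; NaOH/glycine stop, read ex 365/em 440 nm, Hill-fitted AC50.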

[7] = qHTS for differential inhibitors of proliferation of Plasmodium falciparum line GB4 (AID 1816); settings: Potency: Plasmodium falciparum GB4 proliferation inhibition;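 note: parasite growth measured after 72 h incubation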; note: potency is the fitted concentration of half-maximal effect

Measured: Potency

O=C1OC(=O)C2C3CCC(O3)C12 (stereo not given)
not listed: [6] | [7]
inactive: all other assays above

COc1ccccc1N1CCN(CCN(C(=O)c2ccc(F)cc2)c2ccccn2)CC1
inactive: [1] | [2] | [3]

Fc1ccc(CN(C2=NCCN2)c2c(Cl)cccc2Cl)cc1
active: [4] 6.31 µM | [7] 5.62 µM | [5] 11.2 µM
inactive: all other assays above

CCCCCCCCCCCCCCSCC(=O)O
inactive: all assays above

O=C(N[C@@H](Cc1ccccc1)C(=O)CCl)OCc1ccccc1
active: [4] 8.91 µM | [7] 10 µM | [5] 11.2 µM
inactive: [6] | [1] | [2]

N=C(N)c1ccc(OCCCCCOc2ccc(C(=N)N)cc2)cc1 (tested in a mixture with another compound)
active: [4] 0.282 µM | [7] 0.251 µM | [5] 0.0891 µM
inactive: all other assays above

O=C1Cc2c([nH]c3ccc(Br)cc23)-c2ccccc2N1
inactive: [6] | [2]
active: [4] 8.91 µM | [7] 10 µM | [5] 11.2 µM
